Measurements from PubChem BioAssay (NCATS).
Records with an inconclusive call do not appear. The call rests on the fitted dose curve; in most records, active means well fitted curve in either direction with a large enough effect (not every such curve was filed as active); inconclusive means small, poorly fitted or top-dose-only effect, or another doubt; inactive means flat fitted curve, though single readings scatter.

Assay: Stat Signaling Pathway (AID 446);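 further: ME-180 cervical cancer cells given 40 pM IL-6 alongside compound; SIE-controlled beta-lactamase reporter measured as 460/530 nm FRET emission ratio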
Conditions: ME-180 (cervical carcinoma) SIE beta-lactamase reporter, IL-6 stimulated, 5 h; at 17.2 µM (top of the series) unless noted
How it was run: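 IL-6/STAT signaling read in ME-180 cells via an SIE beta-lactamase reporter. Stimulus was 40 pM IL-6 (its AC50) for 5 hrs, so both activation and inhibition register.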
On the % scale 0 is the no-effect control and ±100 the full control effect.

activity, negative = inhibition, inactive:
CC1(C)CC(=O)C=C(NCc2ccncc2)C1 8.27%
COCC(C)Nc1ncnc2c1cnn2-c1ccc(Cl)cc1 (stereo not given) -3.72%
CCOCCn1c(SC)nc2c1c(=O)[nH]c(=O)n2C -1.1%
COc1cccc(C2/C(=C(\O)c3ccc4c(c3)OCCO4)C(=O)C(=O)N2CCCN(C)C)c1OC (stereo not given) 4.4%
O=c1[nH]cnc2cc(-c3ccccc3)sc12 9.54%
C#CC1CN(Cc2ccccc2)CC(C#C)N1C (stereo not given) 9.92%
N#CC1=C(C=Nc2ccccc2O)CCC1 -1.34%
O=C(O)CCCC(=O)N1CCN(C(c2ccccc2)c2ccccc2)CC1 0.344%
Cc1nc(NCCO)c(C#N)c2c1COC(C)(C)C2 4.18%
CCN(CC)c1ncc(C)c(=O)[nH]1 7.65%
O=C(O)c1ccc(COc2c(F)c(F)c(F)c(F)c2F)o1 -10.8%
CCOC(=O)c1ccc(-n2c(=O)[nH]c3ccccc3c2=O)cc1 2.95%
CCNC(=O)Nn1c(C)nnc1C 6.6%
CC(=O)N/C(=N/c1nc(C)cc(C)n1)Nc1ccc(NC(C)=O)cc1 -1.02%
COC(=O)[C@@H](N)Cc1ccc(O)cc1 -6.81%
O=C(O)CC(NCc1ccco1)C(=O)OCCc1ccccc1 (stereo not given) 0.0661%
O=C(O)CN(c1ccccc1)C1SC(=O)NC1=O (stereo not given) 10.5%
COc1ccc(CN(C)CCc2ccccn2)c(OC)c1OC 11.1%
Cn1c(=O)c2c(nc(N3CCN(Cc4ccccc4)CC3)n2CC(=O)c2ccccc2)n(C)c1=O 0.621%
O=S(=O)(/C=C/c1ccccc1)Nc1ccc2c(c1)OCO2 -22.1%
COc1ccc(-c2cc3nc4n(c(=O)c3s2)CCOC4)cc1 0.631%
COc1cccc(Cn2c(NCc3ccccn3)nc3c2c(=O)n(C)c(=O)n3C)c1 -15.6%
CCOc1ccc(/C(O)=C2/C(=O)C(=O)N(CCN(C)C)C2c2ccccc2)cc1Cl (stereo not given) 7.84%
CCOC(=O)C1=C(N)N2C(=O)CSC2=C(C(=O)OC)C1 -25.6%
CC1(C)Cc2c(c(-c3ccccc3Cl)[nH]c(=O)c2C#N)CO1 2.62%
Cn1c(/C(C#N)=C/Nc2ccccn2)nc2ccccc21 8.51%
c1ccc(SCc2nc3ccccc3[nH]2)nc1 8.86%
CC1(C)SC2[C@H](NC(=O)C(NC(=O)N3CCNC3=O)c3ccccc3)C(=O)N2C1C(=O)O (stereo not given in full) 1.47%
O=C(c1ccco1)N1CCN(c2ncnc3c2[nH]c2ccccc23)CC1 -16.9%
CSc1nc(N)nc(SCC(=O)OC(C)C)c1C#N -5.26%
Cc1c(C2CC(=O)N(c3ccccc3)C2=O)[nH]n(-c2ccccc2)c1=O (stereo not given) 1.65%
CCOC(=O)c1[nH]c2ccccc2c1NC(=O)CN(C)C 1.63%
CCOc1ccc(C2/C(=C(/O)c3ccc(OC)cc3)C(=O)C(=O)N2c2cc(C)on2)cc1OC (stereo not given) -9.83%
COc1ccc(-c2cc(=O)[nH]c(=O)[nH]2)cc1 -5.47%
O=S1CCCSC1c1cccnc1 (stereo not given) 2.7%
Cc1c(/C(O)=C2/C(=O)C(=O)N(CCN3CCOCC3)C2c2cccnc2)cnn1-c1ccccc1 (stereo not given) -0.626%
CCOC(=O)C1=C(C)NC(=O)C1CC(=O)Nc1ccccc1 (stereo not given) 3.03%
CC(C)c1nc2n[nH]c(N)c2c2c1CCCC2 -2.14%
CC(C)=CCC(C)(C)CNC(=O)NC1CCCCC1 10.9%
COC(=O)NC(Nc1sc2c(c1C(N)=O)CCCC2)(C(=O)OC)C(F)(F)F (stereo not given) 5.04%
